The list is not random: actives were taken first. Their share in the collection is about 12%.
G9a inh – qHTS Assay for Inhibitors of Histone Lysine Methyltransferase G9a. actives 8.8% (n = 350,000). G9a H3K9 monomethylation, AlphaScreen, 2 h. Histone-lysine N-methyltransferase EHMT2 (Homo sapiens), Q96KQ7. Potency, µM (highest dose often 102 µM), for the others: at the highest dose activity, negative = inhibition, usual class: inhibitors. AID 504332, 2011; also: % is scaled to controls: 0 for no effect and ±100 for the full control effect; nearly all actives have a fitted effect of over 75% in size
Target sequence (Q96KQ7 913-1193 limits assumed): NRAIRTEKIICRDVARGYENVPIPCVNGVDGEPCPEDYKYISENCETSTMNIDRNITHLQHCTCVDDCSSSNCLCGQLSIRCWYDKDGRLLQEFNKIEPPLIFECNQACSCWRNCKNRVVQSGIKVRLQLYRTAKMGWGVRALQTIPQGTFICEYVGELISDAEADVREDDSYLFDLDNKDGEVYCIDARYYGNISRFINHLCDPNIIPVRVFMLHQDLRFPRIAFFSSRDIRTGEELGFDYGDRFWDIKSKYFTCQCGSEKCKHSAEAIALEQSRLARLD
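Compounds were preincubated with 20 nM G9a for 15 min, after which biotinylated H3K9 peptide (500 nM) and SAM (20 uM) started a 2 h room-temperature reaction. Monomethylated product was quantified by antibody-based AlphaScreen chemiluminescence.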
L3MBTL1 block – qHTS Assay for the Inhibitors of L3MBTL1; AlphaScreen L3MBTL1–H3K9me1 peptide binding; Potency, µM (highest dose often 57.1 µM), for inactives: at the top dose activity, negative = inhibition, actives largely listed as inhibitors; actives 0.66% (n = 230,000); AID 485360, 2010; also: % is scaled to controls: 0 for no effect and ±100 for the full control effect; nearly all actives have a fitted effect of over 60% in size
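AlphaScreen proximity signal between nickel-chelate acceptor and streptavidin donor beads (final 10 ug/mL) reports binding of 50 nM L3MBTL1 to 75 nM biotin-H3 K9me1 peptide; complex incubated with compounds 30 min at room temperature; cefsulodin titration as control.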
HP1b chromo inh – HTS for Inhibitors of HP1-beta Chromodomain Interactions with Methylated Histone Tails; Potency, µM (highest dose often 114 µM), for the others: at the top dose activity change, negative = inhibition, most hits filed as inhibitors; actives 0.56% (n = 390,000); AlphaScreen HP1-beta / biotin-H3K9me3 peptide binding; AID 540317, 2011; also: nearly all actives have a fitted effect of over 70% in size
Target sequence (P83916 whole entry, looked up): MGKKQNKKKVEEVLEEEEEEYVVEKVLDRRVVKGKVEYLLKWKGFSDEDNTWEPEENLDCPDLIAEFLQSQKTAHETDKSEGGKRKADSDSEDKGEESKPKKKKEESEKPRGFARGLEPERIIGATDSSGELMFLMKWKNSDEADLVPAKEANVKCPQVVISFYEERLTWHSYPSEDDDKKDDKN
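Compound inhibition of the preformed complex between 50 nM HP1-beta and 50 nM biotinylated H3K9me3 peptide was read by AlphaScreen. Buffer was PBS pH 7.4 with 0.01% Tween-20. Incubations ran 30 min at room temperature, with 10 ug/mL donor/acceptor beads.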
JMJD2A Tudor – qHTS Assay for Inhibitors of JMJD2A-Tudor Domain; Lysine-specific demethylase 4A (Homo sapiens), O75164; AlphaScreen JMJD2A-Tudor / H3K4me3 peptide binding; Potency, µM (highest dose often 114 µM), for the others: at the top dose activity change, negative = inhibition, most hits filed as inhibitors; actives 4.4% (n = 390,000); AID 504339, 2011; also: % is scaled to controls: 0 for no effect and ±100 for the full control effect; nearly all actives have a fitted effect of over 50% in size
Sfp inh – qHTS Assay for Inhibitors of Bacillus subtilis Sfp phosphopantetheinyl transferase (PPTase) | Potency, µM, for the others: largest response in the series, negative = inhibition, hits mostly inhibitors | Biochemical Sfp PPTase activity, qHTS | actives 3.5% (n = 310,000) | AID 1490, 2009 | 4'-phosphopantetheinyl transferase ffp (Bacillus subtilis), Q9F4F7;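 also: the enzyme is Sfp with the accession as filed and its product quenches rhodamine fluorescence; 0% = enzyme reaction without inhibitor and -100% = no enzyme wells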
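Step 1, compound plus 15 nM Sfp-PPTase, 15 min, room temperature. Step 2, add rhodamine-CoA (5 uM) and BHQ-2-YbbR (12.5 uM). Step 3, read 525/598 nm fluorescence at 0 and 30 min.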
BAZ2B block – qHTS Assay for Inhibitors of BAZ2B. AlphaScreen BAZ2B-H3K14Ac peptide displacement. Potency, µM (top dose mostly 114 µM), without a hit: top-dose activity change, negative = inhibition, most hits filed as inhibitors. actives 4.4% (n = 360,000). Bromodomain adjacent to zinc finger domain protein 2B (Homo sapiens), Q9UIF8; also: % is scaled to controls: 0 for no effect and ±100 for the full control effect; nearly all actives have a fitted effect of over 60% in size
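Multi-concentration screen (max 110 uM) measuring displacement of acetylated histone H3 peptide from BAZ2B by AlphaScreen, using 50 nM protein, 50 nM peptide and 10 ug/mL streptavidin donor plus Ni-chelate acceptor beads.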
Starred values were filed as active, the others as inactive; ? = inconclusive; · = no result given; [ ] = another dose, or the depositor's remark. Calls follow the shape of the dose curve; as a rule, active = well fitted curve in the direction sought with a large enough effect; inconclusive = small, poorly fitted or top-dose-only effect, or another doubt; inactive = no such curve, though single readings can be large; an effect the other way counts as inactive or inconclusive. Potency is read from the fitted curve at half-maximal effect.

SMILES	G9a inh	L3MBTL1 block	HP1b chromo inh	JMJD2A Tudor	Sfp inh	BAZ2B block
O=C(Nc1ccc2c(c1)CCC2)c1cnn2c1NC(=C1CC1)C=C2C(F)F	·	·	17%	·	·	·
O=C(O)CSc1nnc(-c2ccc(S(=O)(=O)N3CCCC3)cc2)n1Cc1ccco1	56µM*	-9%	23%	-35%	32µM*	-5%
CCCC(C)NCC(=O)Nc1ccccc1-c1ccccc1 (configuration not stated)	?	·	?	1.1µM*	-12%	?
COc1ccc2c(c1)O[C@H](c1ccc3c(c1)OCO3)[C@@H](OC(=O)Nc1cc(OC)c(OC)c(OC)c1)C2=O	50µM*	-3%	·	·	10%	?
Cc1sc2ncnc(N3CCN(Cc4ccccc4)CC3)c2c1-c1ccc(F)cc1	1%	·	17%	-8%	-9%	-32%
CCc1nc(NCCO)c(C#N)c2c1CSC(C)(C)C2	·	43%	64%	-9%	71µM*	-7%
COc1ccccc1C(=O)n1nc(-c2ccco2)nc1SC	?	·	44%	-11%	-18%	-35%
COc1cc2c(C#N)c(N3CCCC3)nc(N)c2c(N)n1	11%	?	39%	-30%	4µM*	15%
COc1ccc(-c2onc(C)c2C)cc1S(=O)(=O)Nc1ccc(OC(F)(F)F)cc1	-3%[59 µM]	·	40%	-18%	·	-4%
COc1ccc(NC(C)C(=O)N/N=C/c2ccccc2OCc2cccc(Br)c2)cc1 (configuration not stated)	40µM*	?	?	11µM*	5%	10µM*
O=C(Nc1ncccc1O)c1cccc(S(=O)(=O)N2CCN(c3ccc(F)cc3)CC2)c1	79µM*	-17%	7%	-32%	·	-17%
Cc1cc(N2CCCC2)nc(-c2ccccc2O)n1	-29%	-8%	39%	22%	8%	-16%
CCOC(=O)Cn1cc2c(c1-c1ccc(Cl)cc1)c(=O)n(C)c(=O)n2C	?	·	36%	-14%	·	-31%
CCS(=O)(=O)Nc1ccc(-c2cn3ccsc3n2)cc1	20%[59 µM]	·	12%[57 µM]	-16%	·	-6%
COc1ccc(CN=Cc2c(C(F)(F)F)[nH][nH]c2=O)cc1	-11%[59 µM]	·	-1%	79µM*	14%	10%
O=C(CCN1CCN(C(=O)c2ccccc2)CC1)c1ccc(Br)cc1	32µM*	·	32%	-15%	-5%	-5%
O=C(Nc1cccc(S(=O)(=O)N2CCCCC2)c1)c1ccc2ncsc2c1	?	·	7%	28µM*	5%	56µM*
O=C(c1cccc(N2C(=O)C3CC=CCC3C2=O)c1)N1CCCCCC1 (configuration not stated)	9%[59 µM]	3%	12%	-25%	-5%	1%
COc1cc2nc(NCCC(C)C)n3nc(-c4ccccc4)nc3c2cc1OC	-13%[59 µM]	·	-10%	-13%	·	-10%
O=C(c1ccco1)N1CCN(Cc2ccccc2F)CC1	28µM*	-8%	?	28µM*	-30%	?
O=C(CC1C(=O)NCCN1Cc1c(F)cccc1Cl)NC1CCCCCC1 (configuration not stated)	0%	0%	4%	-3%	22%	-2%
O=C(NO)c1ccccc1O	2µM*	6%	53%	-25%	-5%	?
